WRN inhibitor: qHTS for Inhibitors of WRN Helicase; Bifunctional 3'-5' exonuclease/ATP-dependent helicase WRN (Homo sapiens), Q14191; WRN helicase unwinding, fluorescent forked duplex, kinetic; Potency, µM (titrated, usually from 114 µM), without a hit: at the top dose activity change, negative = inhibition, most hits filed as inhibitors; 360,000 compounds, 0.46% hits; note: potency is the fitted concentration of half-maximal effect; % is set by controls: 0 for no effect and ±100 for the full control effect; nearly all actives have a fitted effect of over 55% in size
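Screening of the MLSMR collection measured strand separation of a quenched forked DNA duplex (100 nM) by 20 nM WRN with 2 mM ATP, all final. Compounds were preincubated with enzyme 15 min at room temperature.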
VDR inh: Inhibitors of the vitamin D receptor (VDR): qHTS; Vitamin D3 receptor (Homo sapiens), P11473; VDR-SRC2-3 peptide fluorescence polarization, 2 h; Potency, µM, for inactives: max response, negative = inhibition, most hits filed as inhibitors; 400,000 compounds, 0.93% hits; note: potency is the fitted concentration of half-maximal effect; % is set by controls: 0 for no effect and ±100 for the full control effect
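Inhibition of the VDR/SRC2-3 peptide interaction is quantified by fluorescence polarization. Compounds (23 nl, pintool) incubate with the reagents for 2 hours at ambient room temperature.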
TCR activator: Activators of T cell receptors: qHTS campaign; primary human leukocytes, anti-CD3, IL-2 HTRF, 48 h; Potency, µM (titrated, usually from 9.22 µM), without a hit: at the top dose activation of IL-2 secretion, usual class: activators; 330,000 tested, under 10 active; AID 504894, 2011; note: % of control where 0% means no effect
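Using a-CD3 beads without co-stimulation, primary human leukocytes were exposed to compounds for 48 hr. An HTRF IL-2 kit measured the cytokine, with europium-to-d2 energy transfer producing emission at 665nm upon 320nm excitation.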
PLK1 PBD block: qHTS for Inhibitors of PLK1-PDB (polo-like kinase 1 - polo-box domain): Primary Screen; Serine/threonine-protein kinase PLK1 (Homo sapiens), P53350; Plk1 PBD binding of FITC phosphopeptide, fluorescence polarization; Potency, µM, without a hit: max response, negative = inhibition, hits mostly inhibitors; 360,000 compounds, 2.8% hits; note: potency is the fitted concentration of half-maximal effect; series mostly up to about 57 µM; % is set by controls: 0 for no effect and ±100 for the full control effect; nearly all actives have a fitted effect of over 65% in size
PI5P4K alpha inh: qHTS for Inhibitors of phosphatidylinositol 5-phosphate 4-kinase (PI5P4K) | Phosphatidylinositol 5-phosphate 4-kinase type-2 alpha (Homo sapiens), P48426 | PI5P4Kalpha enzyme, ADP-Glo luminescence, 60 min; stronger effect = lower value | max response, % | 330,000 compounds, 1.2% hits; active = max response of -50% or lower; inconclusive = between -30% and -50%; inactive = -30% or higher; note: value at the top dose of about 77 µM; % is set by controls: 0 for no effect and ±100 for the full control effect
Target sequence (P48426 whole entry, looked up): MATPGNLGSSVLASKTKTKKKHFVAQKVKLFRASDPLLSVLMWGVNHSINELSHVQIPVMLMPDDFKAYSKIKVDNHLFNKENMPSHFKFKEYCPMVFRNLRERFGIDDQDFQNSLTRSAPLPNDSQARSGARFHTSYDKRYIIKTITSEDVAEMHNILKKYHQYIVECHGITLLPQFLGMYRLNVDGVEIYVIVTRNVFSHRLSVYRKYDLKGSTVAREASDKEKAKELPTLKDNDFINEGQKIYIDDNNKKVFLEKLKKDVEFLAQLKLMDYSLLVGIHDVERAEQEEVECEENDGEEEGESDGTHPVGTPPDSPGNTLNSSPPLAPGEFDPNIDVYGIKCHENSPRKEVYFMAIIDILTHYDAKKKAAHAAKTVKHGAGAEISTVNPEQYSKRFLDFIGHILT
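qHTS, 1536-well: enzyme/substrate mix, compound by pin tool, 5 microM ATP final; RT 60 min; ADP-Glo reagents 1 (45 min) then 2 (30 min); luminescence.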
FEN1 inh-1: qHTS Assay for the Inhibitors of Human Flap endonuclease 1 (FEN1) | Potency, µM (doses to about 114 µM), inactives show top-dose activity change, negative = inhibition, usual class: inhibitors | 390,000 compounds, 0.35% hits | Recombinant FEN1 flap cleavage, fluorescence, 15 min; note: potency is the fitted concentration of half-maximal effect; % is set by controls: 0 for no effect and ±100 for the full control effect; nearly all actives have a fitted effect of over 65% in size
Target sequence (P39748 whole entry, looked up): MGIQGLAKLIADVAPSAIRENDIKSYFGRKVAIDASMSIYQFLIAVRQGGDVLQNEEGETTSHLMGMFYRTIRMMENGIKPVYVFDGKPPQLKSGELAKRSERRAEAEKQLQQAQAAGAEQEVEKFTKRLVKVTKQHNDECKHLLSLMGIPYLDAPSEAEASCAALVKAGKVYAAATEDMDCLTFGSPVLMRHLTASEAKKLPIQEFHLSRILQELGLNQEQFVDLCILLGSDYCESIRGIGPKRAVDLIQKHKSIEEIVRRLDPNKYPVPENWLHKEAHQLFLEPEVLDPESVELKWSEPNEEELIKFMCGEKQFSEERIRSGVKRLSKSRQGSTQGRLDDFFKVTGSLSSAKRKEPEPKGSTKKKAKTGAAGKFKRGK
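Read-out was taken twice, immediately and after 15 min, following addition of 50 nM substrate to 10 nM FEN1 that had sat with test compound for 15 min at room temperature. Curves came from a four-parameter Hill model.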
FEN1 inh-2: qHTS Assay for the Inhibitors of FEN1: Confirmatory Assay for Cherry-picked Compounds; Potency, µM, hits mostly inhibitors; FEN1 flap cleavage, TAMRA/BHQ2 fluorogenic DNA substrate; shares compounds with FEN1 inh-1; AID 720498, 2013; 880 compounds, 79% hits; note: potency is the fitted concentration of half-maximal effect; nearly all actives have a fitted effect of over 60% in size
An asterisk follows results filed as active; ? = inconclusive; · = no result shown; [ ] = remark or other dose. A selection: hits, their analogues and other compounds. The true share with any hit is near 3.7%. Unless noted, calls come from the whole dose curve; as a rule, active = well fitted curve in the direction sought with a large enough effect; inconclusive = small, poorly fitted or top-dose-only effect, or another doubt; inactive = no such curve, though single readings can be large; an effect the other way counts as inactive or inconclusive.

SMILES	WRN inhibitor	VDR inh	TCR activator	PLK1 PBD block	PI5P4K alpha inh	FEN1 inh-1	FEN1 inh-2
COc1ccc(Br)cc1/C=C/C(=O)NC(=S)Nc1ccc(Cl)c(C(=O)O)c1	-4.8%[11.6 µM]	?	1.6%	-17.5%	-10.2	?	·
COC(=O)c1ccc(N=Cc2c(C(F)(F)F)[nH][nH]c2=O)cc1	-0.2%	-17.1%	-1.2%	-3.4%	-1.1	-8.2%	·
N=C1/C(=C\c2ccc(-c3ccc(C(=O)O)cc3)o2)C(=O)N=C2SC=C(c3ccccc3)N12	-23.9%[11.6 µM]	-7.6%	6.4%	?	-70.3*	50.1µM*	?
CCOc1ccccc1CNC(=O)CCc1cn(Cc2ccc(Cl)cc2)c2ccccc12	·	-2.7%	·	·	·	7.4%	·
COCCN=c1scc(-c2ccco2)n1/N=C/c1ccc(O)c(O)c1O	28.2µM*	-6.4%	6.5%	6.7µM*	-85.3*	35.5µM*	?
Oc1ccc(NCc2ccccc2OCc2ccccc2F)cc1	?	39.8µM*	-6.4%	-11.0%	-22.5	?	?
c1ccc2c(c1)Cc1cc3ccccc3nc1-2	-0.8%[11.6 µM]	27.1%	0.2%	-2.2%	0.3	?	30.1*
NS(=O)(=O)c1ccc(CNC(=S)Nc2ccc(F)c(Cl)c2)cc1	-5.1%	12.7%	1.8%	-11.2%	-3.7	-4.8%	·
Cc1ccc2[nH]c(CSc3nnc(NC(=O)c4ccccc4C)s3)cc(=O)c2c1	·	9.0%	·	·	·	-23.0%	·
COc1ccccc1C1c2c(ncn(-c3ccccc3)c2=N)Oc2ccc3ccccc3c21 (stereo unspecified)	·	·	·	·	·	·	10.7*
CCC1CCCCN1CCCNC(=O)c1cc2c(Cl)nc3ccc(C)cc3c2s1 (stereo unspecified)	·	-21.2%	·	·	·	89.1µM*	?
C[C@@H]1O[C@@H](Oc2c(-c3cc(O)c(O)c(O)c3)oc3cc(O)cc(O)c3c2=O)[C@H](O)[C@H](O)[C@H]1O	-15.3%	-14.7%	3.5%	?	?	2.24µM*	3.01*
COc1cccc(-c2nc(NCCN3CCOCC3)c3ccccc3n2)c1O	-18.7%[57.1 µM]	9.2%	-3.7%	-10.7%	-0.7	39.8µM*	?
CN(C)c1ccc(CN(CC2CCCO2)C(=O)COc2ccccc2Cl)cc1 (stereo unspecified)	·	8.1%	·	·	·	-5.1%	·
Cc1ccccc1C1=C/C(=C(\SS/C(C(=O)c2ccc(OCC(=O)O)c(Cl)c2Cl)=C2\C=C(c3ccccc3C)SS2)C(=O)c2ccc(OCC(=O)O)c(Cl)c2Cl)SS1	22.4µM*	39.8µM*	-6.6%	16.8µM*	-98.1*	56.2µM*	?
Cc1ccc(CNC(=O)Cn2c(=O)cc(C)c3c(C)nn(-c4cccc(F)c4)c32)cc1	·	11.9%	·	·	·	-6.2%	·
CCn1c(=S)[nH]c2sc3c(c2c1=O)CCCC3	-5.8%	?	-3.9%	-28.7%	-20.8	-13.1%	·
CC(C)CCN1C(=O)c2ccc(C(=O)Nc3cc(C(=O)O)cc(C(=O)O)c3)cc2C1=O	-7.0%	-7.5%	-7.5%	-5.4%	-5.6	5.0%	·
C=C1Cc2c(Cl)cc3[nH]c4c5c3c2[C@@]2(O)[C@@H]1C[C@@H]2C(C)(C)O[C@H]5[C@@H]1CC[C@@]2(O)[C@@]35O[C@@H]3[C@@H](O)[C@@H](C(=O)O)O[C@H]5CC[C@]2(C)[C@@]41C	·	-11.3%	·	·	·	·	·
CCOC(=O)C1=C(COC(=O)c2ccc([N+](=O)[O-])s2)NC(=O)NC1C (stereo unspecified)	25.4%	-2.8%	·	-9.3%	-3.3	?	4.26*
COc1cc(N/C(N)=N/c2nc(C)cc(C)n2)cc(OC)c1	39.1%	-14.2%	0.0%	4.9%	-3.1	?	53.6*
CN(C)CCOC(=O)c1ccc2[nH]c3c(c2c1)CSCC3	-8.8%[11.6 µM]	-4.3%	-0.5%	29.9µM*	-10.2	50.1µM*	84.9*
Cc1ccc2nc(Cl)c3cc(C(=O)NCCCN4CCCC4)sc3c2c1	37.1%	-14.6%	15.4%	-4.3%	1.9	22.4µM*	47.8*
COc1cc(-c2ccc3ncnc(NCc4ccc(C)o4)c3c2)cc(OC)c1OC	·	·	·	·	·	·	?
CCOc1ccc(Nc2c3ccccc3nc3ccccc23)cc1	?	-3.8%	11.1%	-14.2%	4.1	44.7µM*	42.6*
SMILES	WRN inhibitor	VDR inh	TCR activator	PLK1 PBD block	PI5P4K alpha inh	FEN1 inh-1	FEN1 inh-2
CSc1ccccc1C(=O)Nc1cccc(C)c1	0.4%	-2.7%	2.2%	-0.7%	·	5.4%	·
Cc1cccc(N2CCN(C(=O)CS(=O)(=O)c3cccc4nsnc34)CC2C)c1 (stereo unspecified)	·	-2.5%	·	·	·	-6.6%	·
CC(c1ccccc1)C1C(C#N)=C(N)SC(N)=C1C#N (stereo unspecified)	-11.5%	-19.0%	2.0%	-27.2%	?	6.1%	·
O=c1c2ccccc2sn1-c1ccc(S(=O)(=O)N2CCOCC2)cc1	·	?	·	·	·	-3.0%	·
CCc1ccc(N2CCn3c2nc2c3c(=O)n(C/C=C/c3ccccc3)c(=O)n2C)cc1	·	-0.5%	·	·	·	1.7%	·
Nc1ccc2nc(-c3ccc(N)c(Cl)c3)[nH]c2c1	?	1.9%	6.6%[46.1 µM]	-8.1%	-62.7*	50.1µM*	21.3*
COC(=O)C(=O)/C=C(\O)c1c(C)cc(C)cc1C	-8.9%[57.1 µM]	-16.7%	11.5%	-6.3%	10.5	?	37.9*
Cc1cc(C)nc(/N=C(\N)Nc2ccc3c(c2)OCCO3)n1	17.3%[57.1 µM]	3.4%	1.3%	-12.7%	-8.4	79.4µM*	67.5*
CCCCN(C)C1=CC2=CC(=C(C#N)C#N)CCC2CC1 (stereo unspecified)	?	-12.2%	-6.6%[46.1 µM]	-183.6%	-4.0	22.4µM*	75.7*
CC(=O)c1sc2nc(CSc3nnnn3-c3ccccc3)[nH]c(=O)c2c1C	28.2µM*	-2.2%	1.5%	?	-82.9*	79.4µM*	?
Cc1ccc(NC(=O)CN2C(=O)S/C(=C\c3cc(Cl)c(OCC(=O)O)c(Cl)c3)C2=O)cc1	-11.1%[11.6 µM]	70.8µM*	0.2%	23.8µM*	?	44.7µM*	75.7*
CCN(CC)CCC(=O)Nc1cccc2c1C(=O)c1ccccc1C2=O	?	2.0%	-31.7%	-3.2%	1.1	15.8µM*	6.01*
Cc1ccc2c(c1)N(C)/C(=C/c1cccc[n+]1C)S2	0.7%[11.6 µM]	-3.1%	5.0%	8.7%	1.9	?	37.9*
C[C@@]12CCc3occc3[C@H]1CC[C@@]13C[C@@H](CC[C@H]12)[C@@](O)(CO)C3	·	2.9%	·	·	·	·	·
CCOc1ccc(N=Cc2c(C)[nH]n(-c3nc4ccccc4[nH]3)c2=O)cc1	?	-10.8%	-1.5%[46.1 µM]	-12.3%	-18.8	?	?
